9 compounds from PubChem BioAssay (NCI) can be followed below.

Structures are written as SMILES. The panel holds about 83,000 compounds, 20% with a hit somewhere; the sample as a whole holds those more often.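 Percent growth is the endpoint: 0 to 100 indicates growth inhibition (40 means 60% inhibition), 0 means no net growth, and negative values indicate cell death.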 Values without a mark were called inactive. The source made the active and inactive calls. How the source made its calls: active means growth percent below 10; inactive means the rest.

What all share (test): NCI-60 one-dose screen, 48 h (100 = growth as untreated, 0 = no growth, -100 = all killed)
What all share (details): 10 µM unless noted

Assay [1] has as its system SR leukemia.
Assay [2] relates to RPMI-8226 leukemia.
Assay [3] concerns OVCAR-5 ovarian.
The test system of assay [4] is OVCAR-4 ovarian.
Assay [5] relates to SK-OV-3 ovarian.
Assay [6] deals with IGROV1 ovarian.
Assay [7] concerns OVCAR-3 ovarian.
The subject of assay [8] is HS 578T breast.
Assay [9] has as its system NCI/ADR-RES ovarian.
In assay [10] the test system is T-47D breast.
In assay [11] the test system is BT-549 breast.
Assay [12] deals with MDA-MB-435 melanoma.
Assay [13] deals with SW-620 colon.
The subject of assay [14] is MCF7 breast.
For assay [15], the system named is HCT-116 colon.
Assay [16] has as its system HCC-2998 colon.
In assay [17] the test system is KM12 colon.

With `COc1ccc(Cn2cc3c(c2-c2cc(OC)c(OC)c(OC)c2)CCc2c(CN4CCOCC4)noc2-3)cc1`, the growth is 23.8% in [1]; 28.3% in assay [2]; 32.1% in [3]; 52.8% in assay [4]; 54.2% in assay [5]; 28.3% in [6]. The growth is 2.5% (active) in assay [7]; 15.3% in [8]; 8.51% (active) in [9]; 61.5% in assay [10]; 76.8% in [11]; -19.9% (active) in [12]. Further, the growth was 30.4% in assay [13]; 16.8% in [14]; 13.4% in assay [15]; 21.3% in [16]; 16.9% in assay [17].
Regarding `COc1cc(Cn2cc3c(c2)-c2onc(CN4CCOCC4)c2CC3)cc(OC)c1OC`, the growth in [1] is 114%; in assay [2], 91%; in [3], 95%; in assay [4], 74%; in [5] it was 106%; in [6], 99.8%. Besides, the growth in [7] is 113%; in assay [8] it was 110%; in assay [9], 100%; in assay [10], 79.3%; in assay [11], 96.7%; in assay [12], 101%. Further, the growth is 112% in [13]; 89% in assay [14]; 104% in [15]; 105% in assay [16]; 101% in [17].
Take `COc1ccccc1NCc1cccn1Cc1ccc(F)cc1`: the growth in assay [1] was 100%; in assay [2], 95.2%; in [3], 95.7%; in assay [4] it was 96.9%; in [5], 116%; in assay [6], 88.8%. Also, the growth in [7] was 112%; in assay [8] it was 105%; in assay [9], 93.7%; in assay [10] it was 97%; in assay [11], 93.3%; in assay [12] it was 99.6%. The growth in assay [13] is 98.2%; in assay [14], 93.1%; in assay [15], 93.8%; in assay [16], 105%; in assay [17] it was 95.9%.
In the case of `CCc1nn2c(C)cc(C)nc2c1Cc1ccc(/C=C/CN2CCN(CCOCCOCCN3CCN(C/C=C/c4ccc(Cc5c(CC)nn6c(C)cc(C)nc56)cc4)CC3)CC2)cc1`, the growth is -30.9% (active) in [1]; -41.9% (active) in [2]; 28.2% in assay [3]; 25.9% in [4]; 85.2% in [5]; 4.6% (active) in assay [6]. Besides, the growth is -60.4% (active) in assay [7]; -39.4% (active) in assay [8]; 23.2% in assay [9]; -36.4% (active) in [10]; 79.7% in [11]; -78.3% (active) in assay [12]. The growth was -50.4% (active) in [13]; -85.8% (active) in assay [14]; -84.1% (active) in assay [15]; -61.9% (active) in assay [16]; 35.2% in assay [17].
With `COc1cc(Cn2cc3c(c2)-c2onc(CN4CCCC4)c2CC3)cc(OC)c1OC`, the growth is 97.9% in [1]; 88% in assay [2]; 99% in assay [3]; 72.7% in assay [4]; 108% in assay [5]; 101% in assay [6]. In addition, the growth is 100% in assay [7]; 97.7% in [8]; 94.9% in assay [9]; 76.1% in assay [10]; 93.2% in assay [11]; 96.4% in [12]. The growth in [13] is 104%; in assay [14] it was 80.6%; in [15] it was 95.9%; in assay [16], 106%; in assay [17] it was 90.3%.
`COc1ccc(C(=O)c2c(N)c(C#N)cn2-c2ccccc2OC)cc1`: the growth in assay [1] was 16.1%; in [2], 35.9%; in assay [3], 76.7%; in [4] it was 63.3%; in assay [5], 45.6%; in assay [6] it was 33.1%. The growth was 14.6% in assay [7]; 13% in assay [8]; 13.5% in assay [9]; 32.1% in assay [10]; 64.5% in assay [11]; -27.8% (active) in assay [12]. For the same compound, the growth in [13] is 20.3%; in [14] it was 13.9%; in [15], 22.2%; in assay [16], 48%; in [17], 27.5%.
`CC[C@]12C=CCN3CC[C@@]4(c5cc(NC(=O)COc6cc(O)c7c(=O)cc(-c8ccccc8)oc7c6)c(OC)cc5N(C)[C@H]4[C@@](O)(C(=O)OC)[C@@H]1OC(C)=O)[C@@H]32`: the growth in assay [1] was -30.7% (active); in assay [2] it was -31.6% (active); in [3], -86% (active); in assay [4], -66.9% (active); in assay [5], -86.1% (active); in assay [6], -77.7% (active). Further, the growth in assay [7] is -86.2% (active); in assay [8], 2.1% (active); in [9], -49.9% (active); in assay [10], -60.5% (active); in assay [11], -36.2% (active); in assay [12] it was -44.7% (active). The growth in [13] is 7.84% (active); in assay [14], -44.3% (active); in assay [15], -89.2% (active); in [16], -98.2% (active); in [17], -82.2% (active).
For the compound `C#CCOc1ccc(/C=N\Nc2nc(-c3ccc(C)cc3)cs2)cc1OC`, the growth in assay [1] is 83.2%; in assay [2] it was 68.3%; in [3], 96.8%; in assay [4] it was 76.8%; in assay [5], 87.6%; in assay [6] it was 92.3%. For the same compound, the growth in [7] was 99.3%; in [8] it was 111%; in assay [9], 96.2%; in assay [10], 61.7%; in assay [11] it was 80.7%; in [12], 91.6%. The growth in [13] was 95.4%; in [14] it was 62.5%; in assay [15], 88%; in assay [16], 101%; in [17], 85.6%.
As to `COc1c(N2CC3CCCNC3C2)c(F)cc2c(=O)c(C(=O)N/N=C/c3ccc(Br)cc3)cn(C3CC3)c12` (stereo not drawn), the growth in assay [1] was -28.1% (active); in assay [2], 65.8%; in [3], 92.8%; in assay [4] it was 90.1%; in assay [5] it was 99.6%; in assay [6], 75.2%. Besides, the growth was 81.7% in [7]; 88.4% in assay [8]; 90.1% in assay [9]; 84.3% in assay [10]; 114% in [11]; 84.7% in assay [12]. Also, the growth is 89.6% in assay [13]; 52.4% in assay [14]; 50.5% in assay [15]; 92.2% in assay [16]; 97.3% in [17].
